{"source": "PubChem BioAssay (NCATS)", "note": "Inconclusive results are not listed. Activity calls are given as the source filed them. The call rests on the fitted dose curve; in most records, active means well fitted inhibition curve with a large enough effect; inconclusive means small, poorly fitted or top-dose-only effect; inactive means flat fitted curve, though single readings scatter. Potency means the concentration at half of the fitted maximal effect.", "data": [{"assay": "qHTS for differential inhibitors of proliferation of Plasmodium falciparum line Dd2 (AID 1882); further: nearly all actives have a fitted effect of over 65% in size", "details": "Potency: Plasmodium falciparum Dd2 proliferation inhibition; series mostly up to 28.7 µM; activity change, negative = inhibition: at the top concentration", "text": "NIH Molecular Libraries Probe Production Network [MLPCN]\nNIH National Institute of Allergy and Infectious Diseases [NIAID]\nNIH Chemical Genomics Center [NCGC]\nAssay Provider: Xinzhuan Su, NIAID\nPlasmodium falciparum is a virulent malarial parasite that kills 1-2 million people worldwide each year. Transmitted by mosquitoes, the sporozoite form of the parasite enters the blood stream to infect hepatocytes, where they become merozoites that infect red blood cells (erythrocytes). Within erythrocytes, merozoites begin a […] cycle of growth and division, after which the parasite is released to infect new red blood cells. Gametocytes, which form within erythrocytes as well, circulate in the bloodstream and are ingested by the mosquito, thereby completing the life cycle. To profile malarial isolates for differential chemical responses and to identify inhibitors of malarial growth, an assay that measures P. falciparum growth and replication within erythrocytes was employed. This assay uses a DNA binding fluorescent dye (SYBR Green) to detect parasite DNA following cell lysis. Because mature erythrocytes lack DNA, only Plasmodium-derived DNA is detected. The P. falciparum line Dd2, derived from a malarial isolate from […], was used.\nNCGC Assay Protocol Summary:\nThe SYBR Green viability assay was adapted from a method described previously (Plouffe et al., 2008). For screening 3 ul culture medium was dispensed into 1536 well black clear bottom plates (Aurora Biotechnologies) using a Multidrop Combi (Thermo Fisher Scientific Inc.), 23 nL compounds in DMSO were added by a pin tool (Kalypsys), and 5 ul of erythrocytes infected with P. falciparum line Dd2 (0.3% parasitemia, 2.5% hematocrit final concentration) were added. The plates were incubated at 37 C in a humidified incubator in 5% CO2 for 72 h, and 2 ul lysis buffer (20 mM Tris HCl, 10 mM EDTA, […]% saponin, 1.6% triton X, 10X SYBR Green I supplied as 10,000X […] by Invitrogen) was added to each well. The plates were mixed for 25 sec with gentle shaking and incubated overnight at room temperature in the dark. The following morning, fluorescence intensity at 485(14) nm excitation and 535(25) nm emission wavelengths was measured on an EnVision (Perkin Elmer) plate reader. Plate reads were normalized relative to the control inhibitor (0.29 uM artemisinin) and vehicle (DMSO) wells present on each plate and then corrected by an algorithm using vehicle-only control plates at the beginning and end of the compound plate stack.\nPlouffe D, Brinker A, McNamara C, Henson K, Kato N, Kuhen K, Nagle A, Adrian F, Matzen JT, Anderson P, Nam TG, Gray NS, Chatterjee A, Janes J, Yan SF, Trager R, Caldwell JS, Schultz PG, Zhou Y, Winzeler EA. […] Proc Natl Acad Sci U S A. 2008, 105(26), pp 9059-64.", "values": [{"smiles": "O=C1c2c(O)ccc(O)c2C(=O)c2c(NCCNCCO)ccc(NCCNCCO)c21", "Potency": "0.891 µM (active)"}, {"smiles": "CN(C)CCCN1c2ccccc2CCc2ccc(Cl)cc21", "Potency": "7.94 µM (active)"}, {"smiles": "NS(=O)(=O)c1cc2c(cc1Cl)NCNS2(=O)=O", "activity change, negative = inhibition": "-2.83% (inactive)"}, {"smiles": "Cc1ccccc1N1C(=O)c2cc(S(N)(=O)=O)c(Cl)cc2NC1C", "note": "(stereo not given)", "activity change, negative = inhibition": "1.65% (inactive)"}, {"smiles": "CC(C)Cc1ccc(C(C)C(=O)O)cc1", "note": "(stereo not given)", "activity change, negative = inhibition": "-0.432% (inactive)"}, {"smiles": "COc1cc2nc(N3CCN(C(=O)c4ccco4)CC3)nc(N)c2cc1OC", "Potency": "7.94 µM (active)"}, {"smiles": "CCC1(c2ccccc2)C(=O)NCNC1=O", "activity change, negative = inhibition": "-2.33% (inactive)"}, {"smiles": "O=C(Nc1ccc([N+](=O)[O-])cc1Cl)c1cc(Cl)ccc1O", "Potency": "1.41 µM (active)"}, {"smiles": "CC(C)NCC(O)COc1ccc(CCOCC2CC2)cc1", "note": "(stereo not given)", "activity change, negative = inhibition": "-9.78% (inactive)"}, {"smiles": "Cn1c(=O)c2c(ncn2C)n(C)c1=O", "activity change, negative = inhibition": "-1.56% (inactive)"}, {"smiles": "O=C1N(c2ccccc2)c2ccccc2C1(Cc1ccncc1)Cc1ccncc1", "activity change, negative = inhibition": "-25.8% (inactive)"}, {"smiles": "CS(=O)(=O)Nc1ccc([N+](=O)[O-])cc1Oc1ccccc1", "activity change, negative = inhibition": "-1.15% (inactive)"}, {"smiles": "Fc1ccc([C@@H]2CCNC[C@H]2COc2ccc3c(c2)OCO3)cc1", "Potency": "11.2 µM (active)"}, {"smiles": "Cn1cnc2c1c(=O)[nH]c(=O)n2C", "activity change, negative = inhibition": "-0.148% (inactive)"}, {"smiles": "COc1cc2nc(N3CCN(C(=O)C4COc5ccccc5O4)CC3)nc(N)c2cc1OC", "note": "(stereo not given)", "Potency": "11.2 µM (active)"}, {"smiles": "CN(C)c1nc(N(C)C)nc(N(C)C)n1", "activity change, negative = inhibition": "2.33% (inactive)"}, {"smiles": "Nc1nc2c(ncn2COC(CO)CO)c(=O)[nH]1", "activity change, negative = inhibition": "2.81% (inactive)"}, {"smiles": "CN1CCN(CCCN2c3ccccc3Sc3ccc(Cl)cc32)CC1", "Potency": "11.2 µM (active)"}, {"smiles": "Clc1ccc2c(c1)C(N1CCNCC1)=Nc1ccccc1O2", "Potency": "11.2 µM (active)"}, {"smiles": "Clc1ccc(C(c2ccccc2Cl)C(Cl)Cl)cc1", "note": "(stereo not given)", "activity change, negative = inhibition": "7.13% (inactive)"}, {"smiles": "CCOC(=O)C(C)(C)Oc1ccc(Cl)cc1", "activity change, negative = inhibition": "-1.7% (inactive)"}, {"smiles": "NC(=O)NO", "activity change, negative = inhibition": "-2.43% (inactive)"}, {"smiles": "Cc1cn([C@H]2C=C[C@@H](CO)O2)c(=O)[nH]c1=O", "activity change, negative = inhibition": "2.44% (inactive)"}, {"smiles": "CC12CC3CC(C)(C1)CC(N)(C3)C2", "Potency": "5.62 µM (active)"}, {"smiles": "COc1ccc2c(c1)c(CC(=O)O)c(C)n2C(=O)c1ccc(Cl)cc1", "activity change, negative = inhibition": "-0.339% (inactive)"}, {"smiles": "NCCS(=O)(=O)O", "activity change, negative = inhibition": "-2.12% (inactive)"}, {"smiles": "O=C(c1ccc(F)cc1)C1CCN(CCn2c(=O)[nH]c3ccccc3c2=O)CC1", "Potency": "6.31 µM (active)"}, {"smiles": "CCc1cccc2c3c([nH]c12)C(CC)(CC(=O)O)OCC3", "note": "(stereo not given)", "activity change, negative = inhibition": "-1.67% (inactive)"}, {"smiles": "NC(CO)C(=O)NNCc1ccc(O)c(O)c1O", "note": "(stereo not given)", "activity change, negative = inhibition": "-17% (inactive)"}, {"smiles": "Cc1cc(C(C)(C)C)c(O)c(C)c1CC1=NCCN1", "activity change, negative = inhibition": "-2.1% (inactive)"}, {"smiles": "Cc1cnc(C(=O)NCCc2ccc(S(=O)(=O)NC(=O)NC3CCCCC3)cc2)cn1", "activity change, negative = inhibition": "2% (inactive)"}, {"smiles": "CC(C)NCC(O)c1ccc(O)c(O)c1", "note": "(stereo not given)", "Potency": "inactive"}, {"smiles": "COC(=O)Nc1nc2ccc(C(=O)c3cccs3)cc2[nH]1", "activity change, negative = inhibition": "-24.1% (inactive)"}, {"smiles": "CCOC(=O)c1ncn2c1CN(C)C(=O)c1cc(F)ccc1-2", "activity change, negative = inhibition": "2.39% (inactive)"}, {"smiles": "CN(Cc1cnc2nc(N)nc(N)c2n1)c1ccc(C(=O)N[C@@H](CCC(=O)O)C(=O)O)cc1", "Potency": "0.0794 µM (active)"}, {"smiles": "CN1CCN2c3ccccc3Cc3ccccc3C2C1", "note": "(stereo not given)", "Potency": "7.08 µM (active)"}, {"smiles": "C[C@](N)(Cc1ccc(O)c(O)c1)C(=O)O", "activity change, negative = inhibition": "-18.2% (inactive)"}, {"smiles": "OCCN(CCO)c1nc(N2CCCCC2)c2nc(N(CCO)CCO)nc(N3CCCCC3)c2n1", "Potency": "6.31 µM (active)"}, {"smiles": "NCCCCCC(=O)O", "activity change, negative = inhibition": "6.81% (inactive)"}, {"smiles": "Cn1c(=O)c2[nH]cnc2n(C)c1=O", "activity change, negative = inhibition": "-0.821% (inactive)"}]}]}
